# Experimental data from the supplement of paper PMC8728848.
# Shown is part of a subset that was picked to be rich in the strongest signals.
# Legend:
# Assay in all cases: glycan array binding signal (z-score within array); higher = stronger binding
# Conditions in all cases: glycan notation: IUPAC condensed, linker removed
# [1] = biological target: Fuc(a1-2)Gal(b1-4)GlcNAc
# Outline: (§1)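 Arrays were curated from the Consortium for Functional Glycomics database, 3228 in total, and kept only where the protein sequence was available. Binding is expressed as a within-array Z-score. This score was averaged across arrays of the same protein sequence at different concentrations or buffers and across linkers, and negative values can be read as non-binding.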
# [2] = biological target: Fuc(a1-2)Gal(b1-4)GlcNAc(b1-3)Gal(b1-4)GlcNAc(b1-3)Gal(b1-4)GlcNAc
# Outline: as §1
# [3] = biological target: Fuc(a1-2)Gal(b1-4)[Fuc(a1-3)]GlcNAc
# Outline: as §1
# [4] = biological target: Fuc(a1-2)Gal6S(b1-4)Glc
# Outline: as §1
# [5] = biological target: Fuc(a1-2)Gal6S(b1-4)GlcNAc
# Outline: as §1
# [6] = biological target: Fuc(a1-2)[Gal(a1-3)]Gal(b1-4)GlcNAc
# Outline: as §1
# [7] = biological target: Fuc(a1-2)[GalNAc(a1-3)]Gal(b1-3)GlcNAc(b1-2)Man(a1-3)[Fuc(a1-2)[GalNAc(a1-3)]Gal(b1-3)GlcNAc(b1-2)Man(a1-6)]Man(b1-4)GlcNAc(b1-4)GlcNAc
# Outline: as §1
# [8] = biological target: Fuc(a1-2)[GalNAc(a1-3)]Gal(b1-4)GlcNAc
# Outline: as §1
# [9] = biological target: Fuc(a1-3)[Gal(b1-4)]GlcNAc(b1-2)Man(a1-6)[Gal(b1-4)GlcNAc(b1-2)Man(a1-3)]Man(b1-4)GlcNAc(b1-4)GlcNAc
# Outline: as §1
# [10] = biological target: Gal(a1-3)Gal(b1-3)GlcNAc(b1-2)Man(a1-3)[Gal(a1-3)Gal(b1-3)GlcNAc(b1-2)Man(a1-6)]Man(b1-4)GlcNAc(b1-4)GlcNAc
# Outline: as §1
# [11] = biological target: Gal(a1-4)Gal(b1-3)GlcNAc(b1-2)Man(a1-3)[Gal(a1-4)Gal(b1-3)GlcNAc(b1-2)Man(a1-6)]Man(b1-4)GlcNAc(b1-4)GlcNAc
# Outline: as §1
# [12] = biological target: Gal(a1-4)Gal(b1-4)GlcNAc(b1-2)Man(a1-3)[Gal(a1-4)Gal(b1-4)GlcNAc(b1-2)Man(a1-6)]Man(b1-4)GlcNAc(b1-4)GlcNAc
# Outline: as §1
# [13] = biological target: Gal(b1-3)Gal
# Outline: as §1
# [14] = biological target: Gal(b1-3)Gal(b1-4)GlcNAc
# Outline: as §1
# [15] = biological target: Gal(b1-3)GalNAc(a1-3)[Fuc(a1-2)]Gal(b1-4)GlcNAc
# Outline: as §1
# [16] = biological target: Gal(b1-3)GlcNAc(b1-3)Gal(b1-4)GlcNAc(b1-6)[Gal(b1-3)GlcNAc(b1-3)]Gal(b1-4)Glc
# Outline: as §1
# [17] = biological target: Gal(b1-4)GlcNAc(a1-6)Gal(b1-4)GlcNAc
# Outline: as §1
# [18] = biological target: Gal(b1-4)GlcNAc(b1-2)Man(a1-3)[GlcNAc(b1-2)Man(a1-6)]Man(b1-4)GlcNAc(b1-4)GlcNAc
# Outline: as §1
# [19] = biological target: Gal3S(b1-4)[Fuc(a1-3)]Glc
# Outline: as §1
# [20] = biological target: GlcNAc(a1-4)Gal(b1-4)GlcNAc(b1-3)Gal(b1-4)Glc
# Outline: as §1
# [21] = biological target: GlcNAc(b1-2)[GlcNAc(b1-4)]Man(a1-3)[GlcNAc(b1-2)Man(a1-6)]Man(b1-4)GlcNAc(b1-4)GlcNAc
# Outline: as §1
# [22] = biological target: GlcNAc(b1-3)Gal(b1-4)GlcNAc
# Outline: as §1
# [23] = biological target: GlcNAc(b1-3)[GlcNAc(b1-4)][GlcNAc(b1-6)]GlcNAc
# Outline: as §1
# [24] = biological target: Man(a1-2)Man(a1-3)[Man(a1-2)Man(a1-6)]Man
# Outline: as §1
# [25] = biological target: Man(a1-2)Man(a1-3)[Man(a1-2)Man(a1-6)]Man(a1-6)[Man(a1-2)Man(a1-2)Man(a1-3)]Man
# Outline: as §1
# [26] = biological target: Neu5Ac(a2-3)Gal(b1-3)GlcNAc(b1-2)Man(a1-3)[Neu5Ac(a2-3)Gal(b1-3)GlcNAc(b1-2)Man(a1-6)]Man(b1-4)GlcNAc(b1-4)GlcNAc
# Outline: as §1
# [27] = biological target: Neu5Ac(a2-3)Gal(b1-3)GlcNAc(b1-3)Gal(b1-3)GlcNAc
# Outline: as §1
# [28] = biological target: Neu5Ac(a2-3)Gal(b1-3)GlcNAc(b1-3)Gal(b1-4)GlcNAc
# Outline: as §1
# [29] = biological target: Neu5Ac(a2-3)Gal(b1-3)[Neu5Ac(a2-3)Gal(b1-4)]GlcNAc
# Outline: as §1
# [30] = biological target: Neu5Ac(a2-3)Gal(b1-4)GlcNAc(b1-2)Man(a1-3)[GlcNAc(b1-2)Man(b1-4)GlcNAc(b1-2)Man(a1-6)]Man(b1-4)GlcNAc(b1-4)GlcNAc
# Outline: as §1
# [31] = biological target: Neu5Ac(a2-3)Gal(b1-4)GlcNAc(b1-2)Man(a1-3)[Neu5Ac(a2-6)Gal(b1-4)GlcNAc(b1-2)Man(a1-6)]Man(b1-4)GlcNAc(b1-4)GlcNAc
# Outline: as §1
# [32] = biological target: Neu5Ac(a2-3)Gal(b1-4)[Fuc(a1-3)]GlcNAc(b1-3)Gal(b1-4)[Fuc(a1-3)]GlcNAc(b1-3)Gal(b1-4)[Fuc(a1-3)]GlcNAc
# Outline: as §1
# [33] = biological target: Neu5Ac(a2-6)Gal(b1-4)Glc
# Outline: as §1
# [34] = biological target: Neu5Ac(a2-6)Gal(b1-4)GlcNAc(b1-3)Gal(b1-4)GlcNAc(b1-3)Gal(b1-4)GlcNAc
# Outline: as §1
# [35] = biological target: Neu5Ac(a2-6)Gal(b1-4)GlcNAc(b1-3)GalNAc
# Outline: as §1
# [36] = biological target: Neu5Ac(a2-6)GalNAc(b1-4)GlcNAc
# Outline: as §1
binder,measurement,setting,value
"Mincle (Homo sapiens), Q9ULY5 (protein) MNSSKSSETQCTERGCFSSQMFLWTVAGIPILFLSACFITRCVVTFRIFQTCDEKKFQLPENFTELSCYNYGSGSVKNCCPLNWEYFQSSCYFFSTDTISWALSLKNCSAMGAHLVVINSQEEQEFLSYKKPKMREFFIGLSDQVVEGQWQWVDGTPLTKSLSFWDVGEPNNIATLEDCATMRDSSNPRQNWNDVTCFLNYFRICEMVGINPLNKGKSL",glycan array binding signal (z-score),[1],-0.329
same,glycan array binding signal (z-score),[2],0.144
same,glycan array binding signal (z-score),[3],-0.37
same,glycan array binding signal (z-score),[4],-0.325
same,glycan array binding signal (z-score),[5],-0.106
same,glycan array binding signal (z-score),[6],-0.111
same,glycan array binding signal (z-score),[7],0.062
same,glycan array binding signal (z-score),[8],-0.289
same,glycan array binding signal (z-score),[9],5.4
same,glycan array binding signal (z-score),[10],4.69
same,glycan array binding signal (z-score),[11],0.054
same,glycan array binding signal (z-score),[12],3.26
same,glycan array binding signal (z-score),[13],-0.357
same,glycan array binding signal (z-score),[14],-0.566
same,glycan array binding signal (z-score),[15],-0.127
same,glycan array binding signal (z-score),[16],6.4
same,glycan array binding signal (z-score),[17],-0.484
same,glycan array binding signal (z-score),[18],0.969
same,glycan array binding signal (z-score),[19],-0.146
same,glycan array binding signal (z-score),[20],-0.295
same,glycan array binding signal (z-score),[21],-0.194
same,glycan array binding signal (z-score),[22],-0.245
same,glycan array binding signal (z-score),[23],-0.38
same,glycan array binding signal (z-score),[24],0.813
same,glycan array binding signal (z-score),[25],5
same,glycan array binding signal (z-score),[26],-0.71
same,glycan array binding signal (z-score),[27],-0.197
same,glycan array binding signal (z-score),[28],-0.575
same,glycan array binding signal (z-score),[29],-0.483
same,glycan array binding signal (z-score),[30],3.33
same,glycan array binding signal (z-score),[31],2.53
same,glycan array binding signal (z-score),[32],-0.324
same,glycan array binding signal (z-score),[33],-0.181
same,glycan array binding signal (z-score),[34],-0.394
same,glycan array binding signal (z-score),[35],0.372
same,glycan array binding signal (z-score),[36],-0.184
